Measurements published in PubChem BioAssay (NCATS).
Results filed as inconclusive are left out. Calls of active or inactive are those of the source. Unless noted, the call rests on the fitted dose curve; in most records, active means well fitted curve in the direction sought with a large enough effect; inconclusive means small, poorly fitted or top-dose-only effect, or another doubt; inactive means no such curve, though single readings can be large; an effect the other way counts as inactive or inconclusive.

Tests used:
[1] = MultiTox-Fluor Cytotoxicity Assay - LYMP1-001 - Dead Cells (AID 946); details: LYMP1-001 lymphoblastoid cells, dead-cell protease fluorescence; series mostly up to 92.2 µM; further: potency means the concentration at half of the fitted maximal effect
How it was run: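 LYMP1-001 lymphoblastoid cells (2500/well) treated 16 h at 37 C. Dead-cell protease cleavage of bis-AAF-R110 read at Ex/Em 485/520. Normalized to DMSO and 15 uM tetraoctylammonium bromide; AC50 from Hill fits.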

[2] = MultiTox-Fluor Cytotoxicity Assay - LYMP1-001 - Live Cells (AID 947); details: LYMP1-001 lymphoblastoid cells, live-cell protease fluorescence viability; series mostly up to 92.2 µM
[3] = Cell Viability - LYMP1-002 - Assay at 16 hr (AID 948); details: LYMP1-002 lymphoblastoid cell viability; series mostly up to 92.2 µM; further: potency means the concentration at half of the fitted maximal effect
How it was run: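 ATP luminescence (CellTiter-Glo) was measured after 16 hr compound exposure at 37 C of 2500 lymphoblastoid LYMP1-002 cells per well. Concentration-response curves were fitted with the Hill equation to give AC50.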

[4] = MultiTox-Fluor Cytotoxicity Assay - LYMP1-002 - Live Cells (AID 955); details: LYMP1-002 lymphoblastoid live-cell protease fluorescence viability; series mostly up to 46.1 µM; further: potency means the concentration at half of the fitted maximal effect
How it was run: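 Cytotoxicity in the human lymphoblastoid line LYMP1-002 is measured as loss of live-cell protease activity after 16 h treatment in complete culture medium. AC50 is derived from Hill-equation fits of qHTS concentration-response data.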

[5] = MultiTox-Fluor Cytotoxicity Assay - LYMP1-002 - Dead Cells (AID 960); details: LYMP1-002 lymphoblastoid cells, dead-cell protease fluorescence; series mostly up to 46.1 µM; further: nearly all actives have a fitted effect of over 60% in size; further: potency means the concentration at half of the fitted maximal effect
How it was run: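 Acute cytotoxicity in a human lymphoblastoid line is scored as rising dead-cell protease signal after 16 hr exposure at 37 C, measured fluorometrically (485/520).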

[6] = MultiTox-Fluor Cytotoxicity Assay - LYMP1-003 - Dead Cells (AID 961); details: LYMP1-003 lymphoblastoid cells, dead-cell protease fluorescence; series mostly up to 92.2 µM; further: nearly all actives have a fitted effect of over 70% in size
How it was run: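 LYMP1-003 human lymphoblastoid cells (2500/well) exposed to compound 16 h at 37 C in complete medium; dead-cell protease read with bis-AAF-R110 fluorescence (Ex/Em 485/520) after 60 min at room temperature. Normalized to DMSO and 15 uM tetraoctylammonium bromide; AC50 from Hill fit.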

[7] = MultiTox-Fluor Cytotoxicity Assay - LYMP1-003 - Live Cells (AID 962); details: LYMP1-003 lymphoblastoid cells, MultiTox-Fluor live-cell protease fluorescence; series mostly up to 92.2 µM; further: potency means the concentration at half of the fitted maximal effect
How it was run: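 Cells plated at 2500 per well and incubated 5 hr; compounds added and incubated 16 hr at 37 C; MultiTox-Fluor reagent added for 60 min at room temperature; fluorescence of liberated AFC measured at 405/510 nm.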

[8] = target: Pyruvate kinase PKM (Homo sapiens) (UniProt P14618); experiment: qHTS Assay for Activators of Human Muscle Pyruvate Kinase (AID 954; active means well fitted curve in the direction sought with a large enough effect, not every such curve was filed as active); details: purified human muscle pyruvate kinase, luciferase-coupled luminescence, 1 h; series mostly up to 57.5 µM
Pyruvate kinase PKM (Homo sapiens), sequence (P14618 whole entry, looked up): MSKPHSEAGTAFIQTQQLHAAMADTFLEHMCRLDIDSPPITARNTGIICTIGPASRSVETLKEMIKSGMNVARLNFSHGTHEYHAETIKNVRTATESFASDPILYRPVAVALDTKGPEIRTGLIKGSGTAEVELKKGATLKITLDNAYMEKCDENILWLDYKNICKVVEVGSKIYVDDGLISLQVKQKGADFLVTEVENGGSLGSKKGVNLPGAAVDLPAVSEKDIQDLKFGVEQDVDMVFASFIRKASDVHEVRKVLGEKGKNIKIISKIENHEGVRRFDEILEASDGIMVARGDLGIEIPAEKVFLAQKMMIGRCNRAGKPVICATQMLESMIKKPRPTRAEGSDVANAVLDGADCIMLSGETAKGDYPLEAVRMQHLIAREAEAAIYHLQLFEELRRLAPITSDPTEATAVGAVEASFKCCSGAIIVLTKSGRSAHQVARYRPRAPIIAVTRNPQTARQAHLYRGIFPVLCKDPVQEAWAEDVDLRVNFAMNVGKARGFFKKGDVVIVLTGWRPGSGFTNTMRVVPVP
How it was run: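 Purified human PKM2 (0.1 nM) with 0.5 mM PEP (Km) and 0.1 mM ADP in 50 mM imidazole pH 7.2, KCl, MgCl2, 1 h at room temperature; ATP formed read by coupled luciferase luminescence. Normalized to no-enzyme/110 uM thiadiazolimine inhibition; 0.3 nM enzyme column for activation.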

[9] = target: Pyruvate kinase PKM (Homo sapiens) (UniProt P14618); experiment: qHTS Assay for Inhibitors of Human Muscle Pyruvate Kinase (AID 958); details: purified human PKM enzyme activity
How it was run: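 ATP production by PKM2 detected via luciferase luminescence after 1 h room-temperature reaction (0.1 nM enzyme, PEP at Km 0.5 mM, ADP 0.1 mM, pH 7.2 imidazole buffer). Inhibition scaled to no-enzyme control; activation referenced to 0.3 nM enzyme wells.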

[10] = target: Pyruvate kinase (Leishmania mexicana) (UniProt Q27686); experiment: qHTS Validation Assay for Activators of Leishmania Mexicana Pyruvate Kinase (AID 959); details: purified L. mexicana pyruvate kinase, enzyme activity; series mostly up to 57.5 µM
Pyruvate kinase (Leishmania mexicana), sequence (Q27686 2-499 E452W): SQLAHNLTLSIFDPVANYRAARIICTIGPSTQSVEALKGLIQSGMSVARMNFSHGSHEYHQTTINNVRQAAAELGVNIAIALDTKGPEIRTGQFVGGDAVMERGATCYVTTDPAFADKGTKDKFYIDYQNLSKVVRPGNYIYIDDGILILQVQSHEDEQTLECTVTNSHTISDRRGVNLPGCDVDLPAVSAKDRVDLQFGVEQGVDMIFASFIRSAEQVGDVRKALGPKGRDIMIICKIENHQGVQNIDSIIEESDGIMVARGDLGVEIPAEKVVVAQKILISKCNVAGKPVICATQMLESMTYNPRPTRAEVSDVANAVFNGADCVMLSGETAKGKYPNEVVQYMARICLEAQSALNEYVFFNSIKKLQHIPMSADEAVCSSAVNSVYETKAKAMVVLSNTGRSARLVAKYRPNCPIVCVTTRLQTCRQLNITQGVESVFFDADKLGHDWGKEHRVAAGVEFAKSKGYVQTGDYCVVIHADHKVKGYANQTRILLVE
How it was run: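 The enzyme is a highly purified E451W mutant of LmPYK used at 0.2 nM. It converts 0.5 mM PEP and 0.1 mM ADP over 1 h at room temperature; product ATP is quantified by luciferase luminescence relative to DMSO controls.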

Measured: Potency

CCn1cc(C(=O)O)c(=O)c2ccc(C)nc21
not listed: [8] | [9] | [10]
inactive: all other assays above

CCN1CCC[C@H]1CNC(=O)c1cc(S(N)(=O)=O)ccc1OC
inactive: [8]

CC1=C(/C=C/C(C)=C/C=C/C(C)=C/C(=O)Nc2ccc(O)cc2)C(C)(C)CCC1
active: [1] 79.4 µM | [3] 50.1 µM | [4] 25.1 µM | [5] 31.6 µM | [7] 50.1 µM
inactive: [8]

C[N+](C)(C)CCCCCC[N+](C)(C)C
inactive: [8]

CC(=O)CCCCn1c(=O)c2c(ncn2C)n(C)c1=O
inactive: [8]

CC(C)OC(=O)C(C)(C)Oc1ccc(C(=O)c2ccc(Cl)cc2)cc1
inactive: [8]

O=c1c(O)c(-c2ccc(O)cc2)oc2cc(O)cc(O)c12
not listed: [8] | [9] | [10]
inactive: all other assays above

NCCS
inactive: [8]

CCCCC1C(=O)N(c2ccccc2)N(c2ccccc2)C1=O
not listed: [9] | [10]
inactive: all other assays above

CCN(CC)CCOC(=O)c1ccc(N)cc1
inactive: [8]

O=C1NCC2(CCN(CCc3ccccc3)CC2)O1
inactive: [8]

O=c1c(-c2ccc(O)cc2)coc2cc(O)ccc12
not listed: [9] | [10]
inactive: all other assays above

COc1cccc(-c2cc(=O)c3ccccc3o2)c1N
active: [9] 15.8 µM
inactive: [8] | [10]

CCN(CC)CCNC(=O)c1ccc(N)cc1
inactive: [8]

CCCNC(=O)NS(=O)(=O)c1ccc(Cl)cc1
not listed: [9] | [10]
inactive: all other assays above

O=c1cc(-c2ccc(O)cc2)oc2cc(O)cc(O)c12
active: [1] 79.4 µM
inactive: [8] | [10] | [5] | [7]

CC(=O)N[C@@H](CS)C(=O)O
inactive: [8]

O=c1[nH]cnc2c1ncn2[C@H]1CC[C@@H](CO)O1
not listed: [8] | [9] | [10]
inactive: all other assays above

COc1ccc(Cc2nccc3cc(OC)c(OC)cc23)cc1OC
inactive: [8]

CC(=O)c1ccc(S(=O)(=O)NC(=O)NC2CCCCC2)cc1
not listed: [5] | [9] | [10]
inactive: all other assays above

O=C1NC(=O)C(c2ccccc2)(c2ccccc2)N1
inactive: [1] | [3] | [8] | [4] | [6] | [7]

NC(N)=Nc1nc(CSCC/C(N)=N/S(N)(=O)=O)cs1
inactive: [8]

CCN(CC)C(=O)c1ccc(O)c(OC)c1
inactive: [8]

COc1ccccc1N1CCN(CCCNc2cc(=O)n(C)c(=O)n2C)CC1
inactive: [8]

C[N+](C)(C)CC(=O)O
inactive: [8]

CC/C(=C(\c1ccccc1)c1ccc(OCCN(C)C)cc1)c1ccccc1
inactive: [8]
active: [1] 50.1 µM | [4] 31.6 µM | [5] 25.1 µM

CC(C)NCC(O)COc1cccc2[nH]ccc12 (stereo not drawn)
inactive: [8]

O=C(O)Cc1cccc2ccccc12
not listed: [8] | [9] | [10]
inactive: all other assays above

CC(=O)O[C@]1(C(C)=O)CC[C@H]2[C@@H]3C=C(Cl)C4=CC(=O)[C@@H]5C[C@@H]5[C@]4(C)[C@H]3CC[C@@]21C
inactive: [2] | [3] | [4] | [5] | [6] | [7]

CC(C)(C)c1ccc(C(O)CCCN2CCC(C(O)(c3ccccc3)c3ccccc3)CC2)cc1 (stereo not drawn)
inactive: [8]

Clc1ccc(Cn2c(CN3CCCC3)nc3ccccc32)cc1
inactive: [8]

COCCCCC(=NOCCN)c1ccc(C(F)(F)F)cc1
inactive: [8]

CC1(C)CCC2=C(O1)c1ccccc1C(=O)C2=O
inactive: [8]

O=C(O)CCc1nc(-c2ccccc2)c(-c2ccccc2)o1
inactive: [8]

CN(C)CCC(c1ccccc1)c1ccccn1 (stereo not drawn)
not listed: [8] | [9] | [10]
inactive: all other assays above

O=C(O)c1cc(O)c2c(c1)C(=O)c1cccc(O)c1C2=O
not listed: [8] | [9] | [10]
inactive: all other assays above
